Measured values published in PubChem BioAssay AID1159580 (chemical genetic matrix, 2015).
Hit rate of the full screen: of about 5,500 compounds, about 2,000 (36%) were called active. Not shown: some 18% with an inconclusive outcome. No stated cut-off is given here; in the data, active means normalized growth mostly below about 0.91 (no sharp cut-off); inconclusive means no clear call, values can overlap the other calls; inactive means mostly above about 0.92. This is one part of the list.

Assay: chemical genetic growth profiling, strain panel (AID 1159580);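 further: tested at 20 µM; growth read once vehicle control cultures reached saturation at 30 °C; 1 = growth at the plate median or of vehicle wells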
Details: growth OD

Measured: normalized growth

CC(C)[C@@H]1CC[C@@H](C)CC1=O
inactive: S. cerevisiae deletion strains, locus YJR066W, strain TOR1, stronger effect = lower value 0.94 | S. cerevisiae deletion strains, locus YJR075W, strain HOC1, stronger effect = lower value 1.02 | S. cerevisiae deletion strains, locus YKL009W, strain mrt4, stronger effect = lower value 1.01 | S. cerevisiae deletion strains, locus YKL068W, stronger effect = lower value 1.02 | S. cerevisiae deletion strains, locus YKL085W, strain MDH1 (second series), stronger effect = lower value 0.999 | S. cerevisiae deletion strains, locus YKL085W, strain MDH1, stronger effect = lower value 0.999 | S. cerevisiae deletion strains, locus YKL160W, strain elf1, stronger effect = lower value 0.981 | S. cerevisiae deletion strains, locus YKR001C, strain vps1, stronger effect = lower value 0.991 | S. cerevisiae deletion strains, locus YKR026C, strain gcn3, stronger effect = lower value 0.984 | S. cerevisiae deletion strains, locus YKR091W, strain srl3, stronger effect = lower value 0.991 | S. cerevisiae deletion strains, locus YLL001W, strain dnm1, stronger effect = lower value 0.98 | S. cerevisiae deletion strains, locus YLL026W, stronger effect = lower value 0.985 | S. cerevisiae deletion strains, locus YLL041C, strain sdh2, stronger effect = lower value 0.991 | S. cerevisiae deletion strains, locus YLR027C, strain aat2, stronger effect = lower value 0.979 | S. cerevisiae deletion strains, locus YLR039C, strain RIC1, stronger effect = lower value 1.09 | S. cerevisiae deletion strains, locus YLR058C, strain SHM2, stronger effect = lower value 1.02 | S. cerevisiae deletion strains, locus YLR102C, strain apc9, stronger effect = lower value 0.997 | S. cerevisiae deletion strains, locus YLR113W, strain HOG1, stronger effect = lower value 0.967 | S. cerevisiae deletion strains, locus YLR221C, strain rsa3, stronger effect = lower value 1.01 | S. cerevisiae deletion strains, locus YLR258W, strain gsy2, stronger effect = lower value 0.996 | S. cerevisiae deletion strains, locus YLR262C, strain YPT6 (second series), stronger effect = lower value 0.979 | S. cerevisiae deletion strains, locus YLR262C, strain YPT6, stronger effect = lower value 1.14 | S. cerevisiae deletion strains, locus YLR268W, strain sec22, stronger effect = lower value 1.02 | S. cerevisiae deletion strains, locus YLR320W, strain mms22, stronger effect = lower value 1.01 | S. cerevisiae deletion strains, locus YLR330W, strain CHS5, stronger effect = lower value 1.01 | S. cerevisiae deletion strains, locus YLR342W, strain FKS1 (second series), stronger effect = lower value 1.03 | S. cerevisiae deletion strains, locus YLR342W, strain FKS1, stronger effect = lower value 0.995 | S. cerevisiae deletion strains, locus YLR357W, strain rsc2, stronger effect = lower value 0.998 | S. cerevisiae deletion strains, locus YLR370C, strain arc18, stronger effect = lower value 0.983 | S. cerevisiae deletion strains, locus YLR371W, strain rom2, stronger effect = lower value 1 | S. cerevisiae deletion strains, locus YLR384C, strain iki3, stronger effect = lower value 1.01 | S. cerevisiae deletion strains, locus YLR418C, strain cdc73, stronger effect = lower value 1.01 | S. cerevisiae deletion strains, locus YML016C, strain PPZ1, stronger effect = lower value 1.01 | S. cerevisiae deletion strains, locus YML032C, strain rad52, stronger effect = lower value 1.01 | S. cerevisiae deletion strains, locus YML120C, strain ndi1, stronger effect = lower value 0.982 | S. cerevisiae deletion strains, locus YML124C, strain tub3, stronger effect = lower value 0.999 | S. cerevisiae deletion strains, locus YMR058W, strain fet3, stronger effect = lower value 0.989 | S. cerevisiae deletion strains, locus YMR078C, strain ctf18, stronger effect = lower value 1 | S. cerevisiae deletion strains, locus YMR125W, strain sto1, stronger effect = lower value 0.965 | S. cerevisiae deletion strains, locus YMR129W, stronger effect = lower value 1 | S. cerevisiae deletion strains, locus YMR205C, strain PFK2, stronger effect = lower value 1 | S. cerevisiae deletion strains, locus YMR223W, strain ubp8, stronger effect = lower value 1 | S. cerevisiae deletion strains, locus YMR231W, strain pep5, stronger effect = lower value 1 | S. cerevisiae deletion strains, locus YMR263W, strain SAP30, stronger effect = lower value 1.02 | S. cerevisiae deletion strains, locus YMR307W, strain GAS1, stronger effect = lower value 1.02 | S. cerevisiae deletion strains, locus YNL067W, strain RPL9B, stronger effect = lower value 1.03 | S. cerevisiae deletion strains, locus YNL071W, strain lat1, stronger effect = lower value 0.991 | S. cerevisiae deletion strains, locus YNL128W, strain TEP1, stronger effect = lower value 1.02 | S. cerevisiae deletion strains, locus YNL153C, strain GIM3, stronger effect = lower value 1.03 | S. cerevisiae deletion strains, locus YNL183C, strain NPR1, stronger effect = lower value 0.935 | S. cerevisiae deletion strains, locus YNL209W, strain ssb2, stronger effect = lower value 1 | S. cerevisiae deletion strains, locus YNL233W, strain BNI4, stronger effect = lower value 1.04 | S. cerevisiae deletion strains, locus YNL248C, strain rpa49, stronger effect = lower value 0.997 | S. cerevisiae deletion strains, locus YNL250W, strain rad50, stronger effect = lower value 1 | S. cerevisiae deletion strains, locus YNL271C, strain bni1, stronger effect = lower value 1 | S. cerevisiae deletion strains, locus YNL298W, strain CLA4, stronger effect = lower value 0.999 | S. cerevisiae deletion strains, locus YNL307C, strain MCK1, stronger effect = lower value 1.01 | S. cerevisiae deletion strains, locus YNL322C, strain KRE1 (second series), stronger effect = lower value 0.995 | S. cerevisiae deletion strains, locus YNL322C, strain KRE1, stronger effect = lower value 1.01 | S. cerevisiae deletion strains, locus YNR049C, strain mso1, stronger effect = lower value 1 | S. cerevisiae deletion strains, locus YNR052C, strain pop2, stronger effect = lower value 0.991 | S. cerevisiae deletion strains, locus YOL006C, strain TOP1, stronger effect = lower value 1.06 | S. cerevisiae deletion strains, locus YOL012C, strain htz1 0.896 | S. cerevisiae deletion strains, locus YOL147C, strain pex11, stronger effect = lower value 1.01 | S. cerevisiae deletion strains, locus YOR001W, strain rrp6, stronger effect = lower value 1.01 | S. cerevisiae deletion strains, locus YOR061W, strain CKA2, stronger effect = lower value 1.01 | S. cerevisiae deletion strains, locus YOR069W, strain VPS5, stronger effect = lower value 0.999 | S. cerevisiae deletion strains, locus YOR070C, strain gyp1, stronger effect = lower value 0.996 | S. cerevisiae deletion strains, locus YOR080W, strain dia2, stronger effect = lower value 0.99 | S. cerevisiae deletion strains, locus YOR083W, strain WHI5, stronger effect = lower value 0.965 | S. cerevisiae deletion strains, locus YOR106W, strain vam3, stronger effect = lower value 0.98 | S. cerevisiae deletion strains, locus YOR136W, strain idh2, stronger effect = lower value 0.987 | S. cerevisiae deletion strains, locus YOR144C, strain elg1, stronger effect = lower value 1 | S. cerevisiae deletion strains, locus YOR184W, strain ser1, stronger effect = lower value 1.02 | S. cerevisiae deletion strains, locus YOR231W, strain MKK1, stronger effect = lower value 0.955 | S. cerevisiae deletion strains, locus YOR265W, strain rbl2, stronger effect = lower value 0.989 | S. cerevisiae deletion strains, locus YOR270C, strain vph1, stronger effect = lower value 1.01 | S. cerevisiae deletion strains, locus YOR290C, strain snf2, stronger effect = lower value 0.954 | S. cerevisiae deletion strains, locus YOR316C, strain cot1, stronger effect = lower value 1.01 | S. cerevisiae deletion strains, locus YPL051W, strain arl3, stronger effect = lower value 0.998 | S. cerevisiae deletion strains, locus YPL055C, strain LGE1, stronger effect = lower value 1.02 | S. cerevisiae deletion strains, locus YPL078C, strain atp4, stronger effect = lower value 0.969 | S. cerevisiae deletion strains, locus YPL106C, strain sse1, stronger effect = lower value 0.967 | S. cerevisiae deletion strains, locus YPL240C, strain hsp82, stronger effect = lower value 0.996 | S. cerevisiae deletion strains, locus YPL241C, strain CIN2, stronger effect = lower value 1.01 | S. cerevisiae deletion strains, locus YPL256C, strain CLN2, stronger effect = lower value 0.96 | S. cerevisiae deletion strains, locus YPR119W, strain clb2, stronger effect = lower value 1 | S. cerevisiae deletion strains, locus YPR141C, strain kar3, stronger effect = lower value 0.991 | S. cerevisiae deletion strains, locus YPR163C, strain tif3, stronger effect = lower value 1.01 | S. cerevisiae deletion strains, locus YPR167C, strain met16, stronger effect = lower value 0.992 | S. cerevisiae deletion strains, strain wtn01, stronger effect = lower value 0.992 | S. cerevisiae strains, strain wild type, stronger effect = lower value 1.01
